Compound activity deposited in PubChem by The Scripps Research Institute Molecular Screening Center.
GPR151 activ: activators of human GPR151, primary screen, cell-based, PathHunter beta-arrestin, luminescence; 650,000 tested, 1% active; activation, % at 11.2 µM; G-protein coupled receptor 151 (Homo sapiens), Q8TDV0; PathHunter beta-arrestin GPR151 cells; in the data active = activation above about 4.9%
Target sequence (Q8TDV0 whole entry, looked up): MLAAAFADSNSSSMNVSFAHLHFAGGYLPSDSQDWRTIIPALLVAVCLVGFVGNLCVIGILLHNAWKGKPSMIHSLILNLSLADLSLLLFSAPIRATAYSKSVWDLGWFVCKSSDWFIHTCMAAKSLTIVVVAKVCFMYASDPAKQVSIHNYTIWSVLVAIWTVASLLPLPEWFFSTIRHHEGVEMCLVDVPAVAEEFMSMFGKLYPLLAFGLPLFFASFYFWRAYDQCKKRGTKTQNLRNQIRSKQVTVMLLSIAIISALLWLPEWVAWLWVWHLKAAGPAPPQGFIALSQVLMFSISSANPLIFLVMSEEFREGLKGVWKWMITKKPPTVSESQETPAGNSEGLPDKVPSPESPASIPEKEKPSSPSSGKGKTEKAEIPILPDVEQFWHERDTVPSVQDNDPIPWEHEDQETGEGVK
TEAD-YAP block: TEAD-YAP interaction inhibition, primary screen, TEAD-YAP interaction inhibitor project, luminescence, HEK-TIYL cells. TEAD-Gal4/YAP UAS-luciferase luminescence. inhibition, % at 9.12 µM. 640,000 tested, 1.4% active; in the data active = inhibition above about 32%
FBW7 act: FBW7 E3 ligase activators, primary screen, biochemical, AlphaScreen, human; AlphaScreen FBW7–phospho-cyclin E peptide binding, activator screen; AID 1259310, 2017; normalized activity (activation), % at 26.1 µM; F-box/WD repeat-containing protein 7 (Homo sapiens), Q969H0; 650,000 tested, 0.13% active; in the data active = normalized activity above about 1.9%;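 also: purified mutant Fbw7 with reduced substrate affinity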
MITF primary: MITF inhibitors, primary screen, biochemical, AlphaScreen, human. Microphthalmia-associated transcription factor (Homo sapiens), O75030. AlphaScreen MITF homodimerization, bead proximity signal. inhibition, % at 2.6 µM. 650,000 tested, 0.91% active; in the data active = inhibition above about 50%
Of the large screens only hits and unclear results are named; the others gave an inactive call; ! = a repeat was not active. Sampled rows, rich in hits. Any-hit rate of the full collection: about 3.5%.

O=C1CCCC2=C1C(c1ccccc1)Nc1ccc(C(=O)c3ccccc3)cc1N2 (centres undefined)	TEAD-YAP block 35.5
c1ccc(N2CCN(c3nc(Nc4ccc(N5CCOCC5)cc4)c4ncn(-c5ccsc5)c4n3)CC2)nc1	TEAD-YAP block 38
Nc1cc(Nc2ccccc2CO)c(C(F)(F)F)cn1	none
O=C1CCCN1CCn1cnc2c(NCc3ccccc3)nc(NCc3cccnc3)nc21	none
CC1=C(C(=O)OCc2ccccc2)C(c2cccc([N+](=O)[O-])c2)C2=C(CC(c3ccccc3)CC2=O)N1 (centres undefined)	TEAD-YAP block 56
O=C(Nc1ccc(-c2nc3ccccc3s2)cc1)C1CC1	TEAD-YAP block 79.3
O=C(/C=C/Nc1ccc(Br)cc1F)c1ccccc1	TEAD-YAP block 84
O=C(Nc1nc2ccccc2s1)c1ccccc1F	TEAD-YAP block 87.0
CC(C)CCN1CC[C@@H]2[C@H](CCCN2C(=O)CCc2ccc3c(c2)OCO3)C1	none
CC(=O)Oc1ccc2cc(-c3ccc4c(c3)OCCO4)c(=O)oc2c1	TEAD-YAP block 63
Cn1c(=O)c2c(nc(NCCO)n2Cc2cccc(Br)c2)n(C)c1=O	none
COc1ccc(C(=O)N/N=C(\C)CC(=O)Nc2ccccc2Br)cc1OC	TEAD-YAP block 41
CCC(C(=O)O)N1C(=O)/C(=C\c2ccco2)SC1=S (centres undefined)	MITF primary 59
CCOC(=O)C1CCN(C(=O)COC(=O)COc2ccc(C#N)cc2)CC1	none
Cc1ccc(-c2nnc(Nc3ccccc3)c3ccccc23)cc1S(=O)(=O)N1CCOCC1	none
O=C(O)CCC(=O)Nc1cccc(-c2nc3cc4ccccc4cc3[nH]2)c1	TEAD-YAP block 34
CC(C)(C)c1cc(/C=C(\C#N)C(N)=S)cc(C(C)(C)C)c1O	TEAD-YAP block 47.4
Cn1c(Nc2nc(NCCc3ccc(O)cc3)c3ncn(C4CCCCC4)c3n2)nc2ccccc21	TEAD-YAP block 35
O=C(Nc1cccc(I)c1)c1ccc(Cl)c([N+](=O)[O-])c1	TEAD-YAP block 33
CC1CCN(C2=NC(=O)/C(=C/c3ccccc3F)S2)CC1	TEAD-YAP block 54
COc1ccc(CC(=O)N2CCC3(CC2)OCc2ccccc2O3)cc1OC	TEAD-YAP block 55.2
COc1cccc(CN[C@H]2C[C@H]3C(=O)N[C@@H](COCc4ccccc4)C(=O)N3C2)c1	none
O=C(O)c1ccc(NC(=O)c2ccc(Cl)cc2Cl)cc1	TEAD-YAP block 45.3
O=C(Nc1ccc2oc(-c3cc(Br)ccc3Cl)nc2c1)c1ccc([N+](=O)[O-])o1	none
COc1ccc(-c2cc3ccccc3oc2=O)cc1N	TEAD-YAP block 33.4
Oc1ccc(CCNc2nc(N3CCN(c4ccccn4)CC3)nc3c2ncn3-c2ccsc2)cc1	TEAD-YAP block 53
[O-][n+]1onc2cc(Cl)c(Cl)cc21	none
Cc1c(C(=O)O)c(O)cc2c1C(=O)c1c(O)c([C@H]3O[C@H](CO)[C@@H](O)[C@H](O)[C@H]3O)c(O)c(O)c1C2=O	MITF primary 90
CCN(CC)S(=O)(=O)c1ccc(N/N=C/c2ccc(O)cc2O)nc1	TEAD-YAP block 59
O=C(Nc1ccc2c(c1)OCO2)N1CCC(Cn2cnc3ccccc32)CC1	none
COc1ccc(CN2CCN(CCCc3ccccc3)C(CCO)C2)cc1OC (centres undefined)	none
O=c1oc2c(O)c(O)cc3c(=O)oc4c(O)c(O)cc1c4c23	MITF primary 94!
COc1cccc(-c2cnc3ccc(NC4CCOCC4)nn23)c1	TEAD-YAP block 57
OC(COc1ccccc1)CN1C2=NCCCN2c2ccccc21 (centres undefined)	FBW7 act 2.1
COc1ccc(C(=O)N/N=C(\C)CC(=O)NCc2ccco2)cc1OC	TEAD-YAP block 35
NC1=NC(=O)/C(=C\c2ccc(-c3cccc(C(=O)O)c3)o2)S1	TEAD-YAP block 44, MITF primary 58
COc1ccc(-c2cc3ccc(O)cc3oc2=O)cc1	TEAD-YAP block 70
Cc1ccn2cc(-c3cccc(Cl)c3)nc2c1	none
O=C(O)c1ccc2nc(N3CCCCC3)sc2c1	none
CCN(CC)C(=O)C1CCCN(c2nc(NCCOc3ccccc3)c3ncn(Cc4ccc(C(F)(F)F)cc4)c3n2)C1 (centres undefined)	none
COc1cc(Br)c(C2CC(=O)Nc3ccc4ccccc4c32)cc1OC (centres undefined)	none
COc1cc(/C=N/c2sc3c(c2C#N)CCC3)ccc1OCC(=O)O	none
COC(=O)c1ccc(OC(=O)CSCc2c(C)noc2C)cc1	none
CC(=O)c1cccc(-c2nc(NCCc3ccc(O)cc3)c3ncn(C(C)C)c3n2)c1	TEAD-YAP block 63
O=C(Cn1cnc2scc(-c3ccccc3)c2c1=O)Nc1ccc(Oc2ccc(Cl)cc2)cc1	none
CN(C)C(=O)CN1C(=O)NC(C)(c2ccccc2Br)C1=O (centres undefined)	none
Cc1ccc(-c2cnc3ccc(NC4CCC(O)CC4)nn23)cc1C (centres undefined)	none
Cc1ccc([N+](=O)[O-])cc1S(=O)(=O)N=C1C=CC(=O)C=C1	none
COc1ccc(NC(=O)C(C)N(c2ccc(C)c(C)c2)S(C)(=O)=O)cc1OC (centres undefined)	none
Cn1c(Nc2nc(NCCCN3CCCC3=O)c3ncn(-c4ccccc4)c3n2)nc2ccccc21	TEAD-YAP block 39
Cc1nn(C(=O)c2cccs2)c(N)c1-c1ccccc1	none
Clc1ccc(-c2nc(-c3ccccn3)no2)c(Cl)c1	TEAD-YAP block 97.8
COc1ccccc1C1C(C#N)=C(N)Oc2cc3ccccc3cc21 (centres undefined)	TEAD-YAP block 36.9
COCCOC(=O)C1=C(C)N=C2SC(C)C(=O)N2C1c1ccccc1[N+](=O)[O-] (centres undefined)	none
CCOC(=O)c1c(NC(=O)Cn2nc(C)c([N+](=O)[O-])c2C)sc2c1CCCCC2	none
COCCOC(=O)C1=C(C)NC(=O)NC1c1ccccc1F (centres undefined)	none
Cc1ccsc1/C=C(\C#N)C(=O)Nc1cc2c(cc1[N+](=O)[O-])OCCO2	none
O=C(N/N=C\c1ccc([N+](=O)[O-])o1)c1ccccc1-n1cccc1	TEAD-YAP block 49
COc1ccc(NC(=O)CNC(=O)c2nn(-c3ccc(OC)c(OC)c3)c(=O)c3ccccc23)cc1OC	TEAD-YAP block 34
COc1ccccc1-n1nc(C(=O)Nc2cc(OC)c(OC)c(OC)c2)c2ccccc2c1=O	TEAD-YAP block 32
COc1ccc(-n2ncc3c(Nc4cccc5c4CCCC5)ncnc32)cc1	TEAD-YAP block 47.1
NC(=O)c1cc2ccccc2o/c1=N\NC(=O)c1ccccc1Nc1ccccc1	none
CN1/C(=C\C(=O)CSCc2ccco2)C(C)(C)c2ccccc21	none
CCc1ccc(CN2CCC3(CCC(CNC(=O)C(C)C)O3)CC2)cc1 (centres undefined)	none
O=C(Nc1ccc(-c2nc3ccccc3o2)cc1)C1CCN(C(=O)C2CCCC2)CC1	MITF primary 52
COc1cc(SC)ccc1C(=O)N1CCN(c2cccc(Cl)c2)CC1	TEAD-YAP block 51.2
COc1ccc(OC)c(S(=O)(=O)NCc2cccnc2)c1	none
Clc1ccccc1-c1nc(N2CCOCC2)c2ccccc2n1	FBW7 act 2.6
CCCc1cc2nnc(SCC(=O)N(C(C)C)C(C)C)n2c(N)n1	none
CN(C)CCNC(=O)c1cccn2c(=O)c3cc4ccccc4cc3nc12	TEAD-YAP block 71
CCn1nc2c3c(C)c(C)sc3nc(C(C)C)n2c1=O	none
